This is a sample that favours compounds with a hit; in the whole collection about 14% have one here.
LASV entry inh: Lassa virus entry inhibition; Potency, µM (titrated, usually from 37.9 µM), for inactives: at the highest dose activity change, negative = inhibition, hits mostly inhibitors; Lassa virus pseudotype entry inhibition, cell reporter; 1.2% of 300,000 active; calls by dose curve; tested in HEK293 cells; note: potency is the fitted concentration of half-maximal effect; nearly all actives have a fitted effect of over 50% in size
Pf growth 48h: inhibits P. falciparum growth in the first generation, 48 h. P. falciparum luciferase growth in erythrocytes, 48 h. Potency, µM (doses to about 28.7 µM), inactives show top-dose activity change, negative = inhibition, usual class: inhibitors. 5.9% of 310,000 active. AID 504832; note: potency is the fitted concentration of half-maximal effect
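First compound was added to culture medium, then infected red cells at 0.1% parasitemia and 2% hematocrit (final). After incubation at 37 C under 5% CO2, luciferase detection reagent was dispensed and light output recorded.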
HCV inh: inhibitors of hepatitis C virus infection | Potency, µM (titrated, usually from 41.8 µM), without a hit: at the highest dose activity change, negative = inhibition, most hits filed as inhibitors | Huh7.5.1 HCVcc-Cre infection, luciferase reporter, 44 h | 3.4% of 340,000 active; note: potency is the fitted concentration of half-maximal effect
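Luciferase read-out (15 sec integration) after a 15 min room-temperature substrate step quantifies HCVcc-Cre infection. Cells, 1,000 per well, had compound added 4 h post-plating, then virus at ~0.5 moi, and were cultured 44 h.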
Pf growth 96h: P. falciparum growth inhibition at 96 hours; P. falciparum luciferase reporter growth, 96 h; 6.9% of 320,000 active; AID 504834; Potency, µM (top dose mostly 28.7 µM), for inactives: at the top dose activity change, negative = inhibition, usual class: inhibitors; note: potency is the fitted concentration of half-maximal effect
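Parasite growth measured via integrated firefly luciferase reporter in P. falciparum. Infected erythrocytes at 2% hematocrit, 0.05% parasitemia final were treated 96 hours at 37 C under 5% CO2, and luminescence was read.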
HCMV inh: human cytomegalovirus inhibition; AID 1259415; activity change, negative = inhibition, % at 57.5 µM; 4.5% of 410,000 active; HFF cells, HCMV-luciferase reporter, 72 h; active compounds read low; in the data active = activity change below about -60%; inconclusive = no clear call, values can overlap the other calls; inactive = above about -39%
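Two-dose cell screen: HFF monolayers treated with compounds and infected with luciferase-expressing HCMV at 1 PFU/cell, 72 h at 37C, then lysed for luciferase measurement.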
MARV entry inh: inhibitors of Marburg virus binding or cell entry; Marburg virus pseudotyped entry inhibition, cell reporter; 1.8% of 300,000 active; Potency, µM (top dose mostly 37.8 µM), without a hit: at the top dose activity change, negative = inhibition, hits mostly inhibitors; calls by dose curve; tested in HEK293 cells; note: potency is the fitted concentration of half-maximal effect
* hit, by the source's call; ? = inconclusive; nt = no result shown; [ ] = dose if it differs, or a comment. Unless noted, calls come from the whole dose curve; as a rule, active = well fitted inhibition curve with a large enough effect; inconclusive = small, poorly fitted or top-dose-only effect, or another doubt; inactive = no such curve, though single readings can be large or run the other way. % is set by controls: 0 for no effect and ±100 for the full control effect.

SMILES | LASV entry inh | Pf growth 48h | HCV inh | Pf growth 96h | HCMV inh | MARV entry inh
O=C(C[n+]1ccc(C(=O)NCc2ccccc2)cc1)c1ccc2c(c1)OCCO2 | 8% | 6% | 8% | 12% | -10 | 10%
CCc1ccc(CNC(=O)c2c(C)oc3ncnc(N4CCOCC4)c23)cc1 | 23%[46.1 µM] | nt | nt | nt | -61* | nt
COc1cccc(C2CC(=O)Nc3c2ccc(C)c3C)c1OC (stereo not drawn) | -25%[46.1 µM] | nt | nt | nt | -22 | 2%[46.1 µM]
CCn1c2ccccc2c2cc(NC(=O)N3CCOCC3)ccc21 | 4% | 21% | ? | -15% | 79 | 5%
CC1CCCCN1C(=O)C(=O)c1cn(CC(=O)N2CCCC2)c2ccccc12 (stereo not drawn) | 8%[46.1 µM] | -13% | 6% | ? | 41 | -7%[46.1 µM]
CCOC(=O)C1=C(C)NC2=C(C(=O)CC(c3ccc(OC)c(OC)c3)C2)C1c1ccc(C)o1 (stereo not drawn) | -10% | 1.2µM* | 13µM* | ? | -32 | ?
COC(=O)c1ccc(C(=O)OC)c(NC(=O)CN2CCN(c3ccccc3OC)CC2)c1 | ? | 13µM* | ? | -19% | 17 | 0%
NC(=O)[C@@H]1CC2(CC(c3cccc(NC(=O)CC(c4ccccc4)c4ccccc4)c3)=NO2)CN1C(=O)c1ccc(Cl)cc1 (stereo partly drawn) | nt | ? | ? | ? | -72* | nt
Cn1c(=O)[nH]c(=O)c2c1nc(N1CCOCC1)n2CC(O)COc1ccc2ccccc2c1 (stereo not drawn) | -6% | -10% | 2% | 6.6µM* | -6 | ?
CCOc1ccc(NC(=O)CN2C(=O)COc3ccc(S(=O)(=O)NC4CCCC4)cc32)cc1 | 20%[46.1 µM] | nt | nt | nt | 8 | nt
CCOc1ccccc1N1CC(O)=C(c2nc3ccccc3s2)C1=N | ? | ? | ? | nt | -8 | 5.8µM*
Cc1ccc(C)c(-c2csc(-c3c(N)c(C(=O)c4ccc5c(c4)OCO5)n4ccccc34)n2)c1 | -4%[46.1 µM] | nt | nt | nt | 21 | ?
CCOc1ccc(C2C(=O)N(C3CCCCC3)CC(=O)N2CCc2ccccc2)cc1OC (stereo not drawn) | 4%[46.1 µM] | nt | nt | nt | -28 | nt
CCCCn1nnnc1C(c1cc2ccccc2o1)N(CCC#N)Cc1ccccc1 (stereo not drawn) | nt | nt | nt | nt | 1 | nt
CS(=O)(=O)Nc1ccc(C2=NN(C(=O)CCCC(=O)O)C(c3cccs3)C2)cc1 (stereo not drawn) | 17%[46.1 µM] | -16% | 23% | 1.9µM* | -84* | -16%[46.1 µM]
CC1CCCN(C(=O)c2ccc3c(=O)n(Cc4ccc5c(c4)OCO5)c(=S)[nH]c3c2)C1 (stereo not drawn) | -27% | -29% | ? | 7.4µM* | -87* | -20%
Cc1cccc(CCNC(=O)CC2C(=O)NCCN2Cc2ccccc2C)n1 (stereo not drawn) | 1%[46.1 µM] | -54% | -4% | 12µM* | 46 | -3%[46.1 µM]
CCc1ccc(-c2csc(NC(=O)Oc3ccccc3)n2)cc1 | ? | 196% | -26% | 12µM* | 42 | 38%
C#CCOCCOCCOCCNc1nc(N2CCN(C(=O)CCCCCCCCCCNC(=O)[C@H]([C@@H](C)CC)n3cc(CCCCN=C(N)N)nn3)CC2)nc(N2CCN(C(=O)CCCCCCCCCCNC(=O)[C@H]([C@@H](C)CC)n3cc(CCCCN=C(N)N)nn3)CC2)n1 | nt | 3.7µM* | ? | 4.1µM* | nt | nt
CC(=O)c1cccc(NC(=O)c2cc3nc(-c4ccc(Br)cc4)cc(C(F)(F)F)n3n2)c1 | 10%[46.1 µM] | nt | nt | nt | -5 | nt
CCOc1ccc(/C=C2\C(=O)c3ccccc3OC2c2ccccc2)cc1 (stereo not drawn) | ? | ? | 3% | -41% | -99* | -9%
COC(=O)c1c(-c2ccc(C)cc2)csc1NC(=S)NC(=O)c1ccc(F)cc1 | 1% | ? | 2% | 8.3µM* | 1 | 9%
N#Cc1c[nH]n2c(NC3CCCCC3)c(-c3ccccc3F)nc12 | 5%[46.1 µM] | nt | nt | nt | -18 | -11%[46.1 µM]
CC(=O)CC1(OC(C)=O)C(=O)N(C)c2ccccc21 (stereo not drawn) | -29%[46.1 µM] | -27% | 5% | 0% | -64* | ?
CC(CNC(=O)CC[C@H]1O[C@@H](n2ccc(=O)[nH]c2=O)[C@H](O)[C@@H]1O)c1ccccc1 (stereo partly drawn) | nt | nt | nt | nt | -10 | nt
SMILES | LASV entry inh | Pf growth 48h | HCV inh | Pf growth 96h | HCMV inh | MARV entry inh
CCCn1c(=O)[nH]c(=O)c2c(C(F)(F)F)cc(-c3ccc(C)cc3)nc21 | 11%[46.1 µM] | 40% | 6% | 2.6µM* | 9 | 4%[46.1 µM]
O=C(Nc1cccc(C(F)(F)F)c1)C1Cc2c(-c3ccccc3)ccnc2O1 (stereo not drawn) | nt | nt | nt | nt | 4 | nt
CC(=NCCCn1ccnc1)c1c(O)n(C)c(=O)n(C)c1=O | -22% | 27% | 4% | 10µM* | -3 | -6%
CC1CCCC(NC(=O)c2ccc3c(=O)n(CC4CCCO4)c(=O)[nH]c3c2)C1C (stereo not drawn) | ? | 2.6µM* | -13% | ? | 27 | ?
O=C1CN(C(=O)COc2ccc(Cl)cc2)C(c2ccccc2)c2cc(Br)ccc2N1 (stereo not drawn) | ? | nt | nt | nt | 2 | -24%[46.1 µM]
Cc1cc2nc(NC(=O)C3(C)CCN(C)C3)[nH]c2cc1C (stereo not drawn) | nt | nt | nt | nt | 112 | nt
CCN(Cc1ccncc1)Cc1nc(Cc2ccccc2Cl)no1 | nt | 10µM* | 11µM* | ? | -61* | nt
CCCCn1c(O)c(C(C)=NCc2ccc(F)cc2)c(=O)[nH]c1=O | -22% | -14% | -21% | 6.6µM* | -21 | -3%
O=C(COc1ccc(F)cc1)OCc1cc(=O)n2nc(-c3cccs3)sc2n1 | 0%[46.1 µM] | nt | nt | nt | 6 | nt
CC1(C)CCN2CCC(C)(C)c3c(O)ccc1c32 | nt | ? | -24% | -47% | -91* | nt
Nc1nc2c(nc(Br)n2C2OC3COP(=O)(O)O[C@@H]3C2O)c(=O)[nH]1 (stereo partly drawn) | -7% | nt | nt | nt | nt | ?
CCc1ccc2nc(N(CCCN(C)C)C(=O)c3ccc(S(=O)(=O)N(C)C4CCCCC4)cc3)sc2c1 | ? | ? | -27% | ? | -86* | ?
COc1ccc(C2c3c(n(C)c4ccccc34)C(=O)N2CC(=O)Nc2ccccc2Cl)cc1 (stereo not drawn) | -14%[46.1 µM] | nt | nt | nt | 0 | nt
CC(C)CC(=O)Nc1nnc(S(=O)(=O)N2c3ccccc3CC2C)s1 (stereo not drawn) | -4%[46.1 µM] | 53% | 2% | 9.3µM* | 7 | nt
COc1ccc(C[C@@H]2CN3C(=NC[C@@H]3C)N2C[C@H](C)NC(=O)c2ccc(C)c(Br)c2)cc1 | nt | 8.3µM* | -3% | 2.6µM* | -33 | nt
COCCCN(C(=O)Cc1coc2cc(C)c(C)cc12)c1c(N)n(Cc2ccccc2)c(=O)[nH]c1=O | -23% | ? | -23% | ? | -4 | -10%[46.1 µM]
CCc1cccc(NC2c3ccccc3C(=O)N2c2ccc(C)cn2)c1 (stereo not drawn) | nt | nt | ? | ? | 53 | nt
Cc1cccc(C(O)c2ncc(-c3ccccc3F)[nH]2)c1C (stereo not drawn) | nt | nt | nt | nt | 37 | nt
O=C(Nc1ccn(CCCN2CCN(c3ccccc3)CC2)c(=O)n1)OCc1ccccc1 | nt | nt | nt | nt | -20 | nt
CCN(CC)S(=O)(=O)c1ccc(N2CCN(CCO)CC2)nc1 | ? | -2% | 0% | 4% | 1 | 18%
C#CCOCCOCCOCCNc1nc(N2CCOCC2)nc(N2CCN(C(=O)CCCCCCCCCCNC(=O)[C@@H](CCC(=O)O)n3cc(CCCCCN)nn3)CC2)n1 | nt | 15µM* | 1% | ? | 5 | nt

Screens: PubChem BioAssay, National Center for Advancing Translational Sciences (NCATS)
